Laboratory results as given in PubChem BioAssay.
The source made the active and inactive calls.

Assays:
[1] = small molecules captured by biotinylated probe aFSTL3 – biochemical, small-molecule microarray, fluorescence 635/667, stem cell growth factor project, primary screen (AID 1064); conditions: higher = more signal;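 further: measures binding of the biotinylated anti-FSTL3 antibody to printed compounds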
[2] = binders from COS7 lysate, DM2A8 probe, primary screen, torsin A project, cell lysate, small-molecule microarray, fluorescence 635/667 (AID 1065); conditions: higher = more signal, COS7 lysate expressing mutant human TOR1A
[3] = small molecules captured by biotinylated probe aFGF2 – biochemical, small-molecule microarray, fluorescence 635/667, stem cell growth factor project, primary screen (AID 1067); conditions: higher = more signal;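 further: measures binding of biotinylated aFGF2 protein to printed compounds on slides; z-score merges feature fluorescence and signal-to-noise across triplicate slides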
[4] = small molecules captured by biotinylated probe aFGF10 – biochemical, small-molecule microarray, fluorescence 635/667, stem cell growth factor project, primary screen (AID 1071); conditions: higher = more signal;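 further: score merges 667 nm spot intensity and signal to noise from triplicate slides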
[5] = target: Neurogenic locus notch homolog protein 2 (Homo sapiens) (UniProt Q04721); assay: small molecules binding Notch2 protein – biochemical, small-molecule microarray, 635 nm fluorescence, stem cell growth factors, primary screen (AID 1073); conditions: higher = more signal
Sequence of Neurogenic locus notch homolog protein 2 (Homo sapiens) (Q04721 whole entry, looked up, canonical isoform): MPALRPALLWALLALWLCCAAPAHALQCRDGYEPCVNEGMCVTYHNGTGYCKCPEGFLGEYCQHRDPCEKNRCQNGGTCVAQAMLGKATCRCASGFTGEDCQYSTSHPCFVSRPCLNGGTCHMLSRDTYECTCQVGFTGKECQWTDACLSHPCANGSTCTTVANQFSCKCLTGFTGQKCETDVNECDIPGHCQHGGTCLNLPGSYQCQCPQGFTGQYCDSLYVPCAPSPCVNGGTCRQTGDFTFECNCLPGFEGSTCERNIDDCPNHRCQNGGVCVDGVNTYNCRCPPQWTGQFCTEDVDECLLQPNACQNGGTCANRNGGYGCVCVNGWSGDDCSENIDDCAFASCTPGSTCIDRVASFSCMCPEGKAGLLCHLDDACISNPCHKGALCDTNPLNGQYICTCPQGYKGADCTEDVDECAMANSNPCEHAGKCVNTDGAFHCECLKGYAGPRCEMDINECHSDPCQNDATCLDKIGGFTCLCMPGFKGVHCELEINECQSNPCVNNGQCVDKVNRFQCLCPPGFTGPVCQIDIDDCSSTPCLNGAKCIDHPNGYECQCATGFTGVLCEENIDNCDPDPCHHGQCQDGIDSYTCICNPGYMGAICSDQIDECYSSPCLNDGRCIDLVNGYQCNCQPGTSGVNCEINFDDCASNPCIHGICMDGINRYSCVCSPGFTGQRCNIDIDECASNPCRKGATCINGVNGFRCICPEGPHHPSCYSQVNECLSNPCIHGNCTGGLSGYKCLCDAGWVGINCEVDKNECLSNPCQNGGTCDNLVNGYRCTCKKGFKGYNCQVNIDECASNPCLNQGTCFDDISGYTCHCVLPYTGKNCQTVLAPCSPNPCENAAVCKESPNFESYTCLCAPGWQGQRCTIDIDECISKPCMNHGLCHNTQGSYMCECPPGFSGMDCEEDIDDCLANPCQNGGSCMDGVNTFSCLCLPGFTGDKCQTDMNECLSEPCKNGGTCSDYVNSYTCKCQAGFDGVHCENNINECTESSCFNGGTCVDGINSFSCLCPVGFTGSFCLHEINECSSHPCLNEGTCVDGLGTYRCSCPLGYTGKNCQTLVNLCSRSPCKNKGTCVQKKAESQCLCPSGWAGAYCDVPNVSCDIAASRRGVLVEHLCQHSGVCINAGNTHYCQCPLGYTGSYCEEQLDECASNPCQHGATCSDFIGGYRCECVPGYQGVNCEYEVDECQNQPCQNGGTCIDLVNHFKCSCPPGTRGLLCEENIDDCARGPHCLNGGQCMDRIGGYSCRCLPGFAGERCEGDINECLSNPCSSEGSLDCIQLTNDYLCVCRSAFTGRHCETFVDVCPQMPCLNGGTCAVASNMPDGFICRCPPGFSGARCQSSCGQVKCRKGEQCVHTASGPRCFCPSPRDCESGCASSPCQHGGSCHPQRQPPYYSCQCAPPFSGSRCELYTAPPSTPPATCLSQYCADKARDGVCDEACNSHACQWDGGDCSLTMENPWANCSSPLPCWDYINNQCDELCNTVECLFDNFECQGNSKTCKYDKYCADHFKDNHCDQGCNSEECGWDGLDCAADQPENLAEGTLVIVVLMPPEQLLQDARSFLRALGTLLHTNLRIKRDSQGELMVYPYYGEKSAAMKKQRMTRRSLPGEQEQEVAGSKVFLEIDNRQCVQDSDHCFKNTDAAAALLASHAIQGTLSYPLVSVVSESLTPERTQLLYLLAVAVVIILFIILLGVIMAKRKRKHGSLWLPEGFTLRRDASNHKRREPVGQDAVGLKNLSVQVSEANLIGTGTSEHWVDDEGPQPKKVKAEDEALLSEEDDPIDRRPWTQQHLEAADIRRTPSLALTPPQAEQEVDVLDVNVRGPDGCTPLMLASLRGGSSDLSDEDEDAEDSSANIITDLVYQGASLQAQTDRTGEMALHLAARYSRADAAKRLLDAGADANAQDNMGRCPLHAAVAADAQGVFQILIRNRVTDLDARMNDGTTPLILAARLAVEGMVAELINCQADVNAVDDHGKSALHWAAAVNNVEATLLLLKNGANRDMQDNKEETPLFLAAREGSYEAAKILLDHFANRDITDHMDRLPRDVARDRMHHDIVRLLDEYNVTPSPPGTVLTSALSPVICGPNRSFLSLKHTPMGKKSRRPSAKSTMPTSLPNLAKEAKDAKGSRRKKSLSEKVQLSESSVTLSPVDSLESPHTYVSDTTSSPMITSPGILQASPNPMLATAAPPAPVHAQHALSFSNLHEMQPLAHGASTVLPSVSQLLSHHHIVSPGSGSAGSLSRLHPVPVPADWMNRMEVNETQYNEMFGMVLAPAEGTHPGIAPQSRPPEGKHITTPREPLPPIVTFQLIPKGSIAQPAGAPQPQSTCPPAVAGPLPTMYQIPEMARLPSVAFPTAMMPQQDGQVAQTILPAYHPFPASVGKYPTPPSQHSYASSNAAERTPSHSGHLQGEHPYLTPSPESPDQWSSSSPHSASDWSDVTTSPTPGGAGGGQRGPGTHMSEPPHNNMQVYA

[6] = target: Pro-neuregulin-1, membrane-bound isoform (Homo sapiens) (UniProt Q02297); assay: small molecules binding neuregulin-1 protein – biochemical, small-molecule microarray, fluorescence 635/667, psychiatric disease protein project, primary screen (AID 1075); conditions: NRG1 binding, 635 nm fluorescence, higher = more signal;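 further: score combines 667 nm spot fluorescence with signal to noise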
[7] = system: Neuregulin-1 EGF-like domain; assay: small molecules binding NRG1 EGF domain – biochemical, small-molecule microarray, 635 nm fluorescence, primary screen (AID 1081); conditions: higher = more signal;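 further: binding of the protein to compounds printed on small-molecule microarray slides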
[8] = FRG1 expression reporter modulators in myotubes – cell-based, C2C12 myotubes, firefly/Renilla luciferase, luminescence, FRG1 inhibition for FSHD, primary screen (AID 1084); conditions: FRG1 promoter luciferase, higher = more signal, called active from +8 up or from −8 down
[9] = small molecules captured by biotinylated probe aFST – biochemical, small-molecule microarray, fluorescence 635/667, stem cell growth factor project, primary screen (AID 1086); conditions: higher = more signal;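 further: score merges 667 nm fluorescence with signal-to-noise of each printed compound spot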
[10] = binders of probe aHhip on microarray, primary screen, stem cell growth factor project, biochemical, small-molecule microarray, fluorescence 635/667 (AID 1087); conditions: higher = more signal;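 further: score merges spot fluorescence at 667nm with spot signal to noise ratio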
[11] = system: PRMT1 (protein arginine N-methyltransferase 1); assay: small molecules binding arginine methyltransferase PRMT1 – biochemical, small-molecule microarray, 635 nm fluorescence, primary screen (AID 1088); conditions: higher = more signal;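 further: binding of Prmt1 protein to compounds spotted on small-molecule microarray slides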
[12] = growth effects on S. cerevisiae YJM789 – YJM789 clinical isolate, OD600, 24 h, basal, primary screen (AID 1089); conditions: higher = more signal, called active from +8 up or from −8 down;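 further: growth of clinical yeast isolate S. cerevisiae YJM 789 seeded 1000 cells per well; test concentration not given here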
[13] = S. pombe growth modifiers, basal conditions – strain 972, OD600, 24 h, no modulator, primary screen (AID 1090);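 further: basal condition with compound alone and no growth modifier present; test concentration not given here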; conditions: S. pombe 972 growth, higher = more signal, called active from +8 up or from −8 down
[14] = budding yeast growth modifiers under rapamycin – strain BY4716, OD600, 96 h, primary screen (AID 1091); further: test concentration not given here; conditions: S. cerevisiae BY4716 + rapamycin, higher = more signal, called active from +8 up or from −8 down
[15] = target: Torsin-1A-interacting protein 2 (Homo sapiens) (UniProt Q8NFQ8); assay: small molecules binding lysate-expressed LULL1 – cell lysate, human LULL1 lysate, 635/667 nm fluorescence, primary screen (AID 1092); conditions: small-molecule microarray, hLULL1 lysate binding, 635 nm fluorescence; higher = more signal;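 further: probe is lysate of COS7 cells overexpressing human LULL1; score merges per-feature 667 nm fluorescence with signal-to-noise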
[16] = optical density change of DRC41 E. coli – strain DRC41, OD650, 24 h, E. coli filamentation project, primary screen (AID 1093);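 further: MC1000 strain lacking acrAB efflux and sulA so SOS filamentation is blocked; test concentration not given here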; conditions: E. coli DRC41 growth, higher = more signal, called active from +8 up or from −8 down
[17] = probe aLefty2 binding to arrayed compounds – biochemical, biotinylated probe, 635/667 nm fluorescence, primary screen (AID 1094); conditions: small-molecule microarray, higher = more signal;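 further: score merges spot fluorescence near 667 nm with spot signal-to-noise ratio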
[18] = system: Noggin (protein binding on small-molecule microarray); assay: small molecules binding Noggin protein – biochemical, 635/667 nm fluorescence, primary screen (AID 1095); conditions: 635 nm fluorescence, higher = more signal;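 further: score merges 667 nm feature fluorescence with signal to noise over triplicate slides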
[19] = target: Neurogenic locus notch homolog protein 3 (Homo sapiens) (UniProt Q9UM47); assay: small molecules binding NOTCH3 protein – biochemical, 635/667 nm fluorescence, primary screen (AID 1096); conditions: small-molecule microarray, 635 nm fluorescence, higher = more signal
Sequence of Neurogenic locus notch homolog protein 3 (Homo sapiens) (Q9UM47 whole entry, looked up): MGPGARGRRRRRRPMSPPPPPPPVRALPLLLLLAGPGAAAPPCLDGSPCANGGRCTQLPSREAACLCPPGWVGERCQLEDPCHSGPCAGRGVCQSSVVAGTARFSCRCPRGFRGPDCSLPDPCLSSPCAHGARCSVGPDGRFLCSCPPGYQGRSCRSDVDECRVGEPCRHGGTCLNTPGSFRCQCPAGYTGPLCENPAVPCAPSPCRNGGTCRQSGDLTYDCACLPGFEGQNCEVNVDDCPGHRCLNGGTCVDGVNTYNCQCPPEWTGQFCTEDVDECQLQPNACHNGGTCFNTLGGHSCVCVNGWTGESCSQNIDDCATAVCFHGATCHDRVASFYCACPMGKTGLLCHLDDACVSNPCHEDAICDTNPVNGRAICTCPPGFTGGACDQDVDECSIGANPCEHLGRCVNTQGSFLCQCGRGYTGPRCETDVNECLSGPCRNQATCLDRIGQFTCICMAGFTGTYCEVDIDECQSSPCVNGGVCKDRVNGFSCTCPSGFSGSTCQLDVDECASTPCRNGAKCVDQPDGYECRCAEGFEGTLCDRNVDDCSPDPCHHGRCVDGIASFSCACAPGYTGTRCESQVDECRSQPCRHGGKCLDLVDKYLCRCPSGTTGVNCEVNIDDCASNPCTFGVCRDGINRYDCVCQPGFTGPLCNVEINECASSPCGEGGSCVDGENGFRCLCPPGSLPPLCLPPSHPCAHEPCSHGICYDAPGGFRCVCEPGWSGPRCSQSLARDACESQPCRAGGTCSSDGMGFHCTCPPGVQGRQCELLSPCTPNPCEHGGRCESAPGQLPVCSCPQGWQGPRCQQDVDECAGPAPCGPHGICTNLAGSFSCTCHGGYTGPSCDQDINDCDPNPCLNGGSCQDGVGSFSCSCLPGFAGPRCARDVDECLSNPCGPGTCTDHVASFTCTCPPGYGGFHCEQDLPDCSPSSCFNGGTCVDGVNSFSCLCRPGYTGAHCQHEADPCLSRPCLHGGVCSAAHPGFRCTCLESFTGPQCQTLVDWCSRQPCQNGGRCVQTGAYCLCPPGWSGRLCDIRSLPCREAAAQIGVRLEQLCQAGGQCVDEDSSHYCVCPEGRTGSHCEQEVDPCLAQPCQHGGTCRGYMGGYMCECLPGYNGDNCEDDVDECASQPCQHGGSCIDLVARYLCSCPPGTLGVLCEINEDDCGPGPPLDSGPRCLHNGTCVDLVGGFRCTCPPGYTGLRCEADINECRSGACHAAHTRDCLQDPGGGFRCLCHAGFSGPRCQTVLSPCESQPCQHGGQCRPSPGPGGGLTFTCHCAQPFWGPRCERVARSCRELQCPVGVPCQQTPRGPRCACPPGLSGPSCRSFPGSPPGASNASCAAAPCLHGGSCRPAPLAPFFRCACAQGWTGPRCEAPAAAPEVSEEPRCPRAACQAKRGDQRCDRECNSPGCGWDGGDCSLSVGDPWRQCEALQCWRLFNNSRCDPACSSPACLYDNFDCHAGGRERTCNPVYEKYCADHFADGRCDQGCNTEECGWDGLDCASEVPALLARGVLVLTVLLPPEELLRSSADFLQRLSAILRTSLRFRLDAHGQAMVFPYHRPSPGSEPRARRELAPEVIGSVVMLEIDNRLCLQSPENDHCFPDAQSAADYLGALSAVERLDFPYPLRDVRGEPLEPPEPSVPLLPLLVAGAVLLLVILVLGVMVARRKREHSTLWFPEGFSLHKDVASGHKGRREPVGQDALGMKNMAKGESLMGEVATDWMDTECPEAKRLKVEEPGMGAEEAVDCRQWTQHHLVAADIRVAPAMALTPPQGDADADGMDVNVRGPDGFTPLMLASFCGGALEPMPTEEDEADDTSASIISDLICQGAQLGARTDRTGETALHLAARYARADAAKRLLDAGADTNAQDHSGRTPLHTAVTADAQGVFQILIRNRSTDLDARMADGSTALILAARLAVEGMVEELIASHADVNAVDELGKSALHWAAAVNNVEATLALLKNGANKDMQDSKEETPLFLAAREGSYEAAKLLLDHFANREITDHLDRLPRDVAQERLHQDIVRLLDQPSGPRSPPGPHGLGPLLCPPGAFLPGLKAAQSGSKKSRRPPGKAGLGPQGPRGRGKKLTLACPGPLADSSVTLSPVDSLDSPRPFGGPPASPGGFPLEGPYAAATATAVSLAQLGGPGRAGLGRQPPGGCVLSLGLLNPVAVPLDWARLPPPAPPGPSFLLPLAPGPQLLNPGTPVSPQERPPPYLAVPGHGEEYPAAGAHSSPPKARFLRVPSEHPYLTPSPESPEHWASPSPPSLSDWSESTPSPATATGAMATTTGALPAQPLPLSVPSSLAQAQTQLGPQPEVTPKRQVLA

[20] = probe aEGFR binding to arrayed compounds – biochemical, biotinylated probe, 635/667 nm fluorescence, primary screen (AID 1097); conditions: small-molecule microarray, higher = more signal;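 further: probe is a biotinylated anti-EGFR antibody binding compounds printed on slides; score combines fluorescence near 667 nm and signal to noise of each spot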

Row | SMILES | composite z-score [1] | composite z-score [2] | composite z-score [3] | composite z-score [4] | composite z-score [5] | composite z-score [6] | composite z-score [7] | z-score [8] | composite z-score [9] | composite z-score [10] | composite z-score [11] | z-score [12] | z-score [13] | z-score [14] | composite z-score [15] | z-score [16] | composite z-score [17] | composite z-score [18] | composite z-score [19] | composite z-score [20]
1 | CC(C)[Si]1(C(C)C)OCc2cc(C3CC3)nc(-c3ccccc3)c21 | 0.322 | 0.598 | -0.119 | -1.2 | -1.27 | -0.291 | -0.531 | -1.03 (inactive) | -0.135 | -0.261 | 0.168 | -0.604 (inactive) | -3.7 (inactive) | -1.39 (inactive) | -0.431 | 2.13 (inactive) | -0.142 | -0.246 | -0.802 | -0.216
2 | C=C(C)[C@@H]1CC=C(C(O)C2C=CC3C(=O)NC(=O)C3N2Nc2ccccn2)CC1 (stereo not given in full) | 0.541 | 1.27 | 0.0127 | 1.07 | 1.61 | 1.36 | 1.35 | 1.65 (inactive) | 1.5 | 0.0524 | 1.55 | 0.0118 (inactive) | 0.514 (inactive) | -0.285 (inactive) | 2.76 | -0.953 (inactive) | 0.607 | 1.9 | 1.02 | 0.641
3 | CCCNC(=O)[C@@H]1c2ccccc2C(=O)N(Cc2cc(F)cc(C(F)(F)F)c2)[C@H]1c1ccc(CO)cc1 | -0.0356 | 0.711 | 0.032 | 0.525 | 1.12 | 1.03 | 1.25 | -1.02 (inactive) | 0.613 | 0.0176 | 1.54 | -1.15 (inactive) | -2.49 (inactive) | -1.36 (inactive) | 2.83 | 1.97 (inactive) | 0.0465 | 1.66 | 1.05 | 0.289
4 | O=C/C=C/c1ccc(/C=C/c2ccccc2)cc1 | 1.02 | 0.107 | -0.105 | -0.324 | -0.429 | -0.422 | -0.34 | 3.71 (inactive) | 0.204 | 0.154 | -0.742 | -2.92 (inactive) | -19.7 (active) | -1.59 (inactive) | -0.917 | 1.51 (inactive) | 0.0262 | -0.43 | -1.2 | -0.225
5 | COc1ccc([Si](C)(C)[C@@H]2[C@@H](CCO)O[C@]3(C(=O)N(Cc4ccc(NC(=O)[C@H](C)O)cc4)c4ccccc43)[C@H]2C)cc1 | 0.0169 | 0.395 | -0.0606 | 0.585 | 0.684 | 1.05 | 1.19 | -4.16 (inactive) | 0.152 | -0.0618 | 1.47 | 3.17 (inactive) | -1.06 (inactive) | 14.8 (active) | 2.42 | 1.78 (inactive) | 0.12 | 0.123 | 0.62 | -0.102
